The source made the active and inactive calls.
Experiments:
[1] = compounds binding Alexa647 anti-His antibody – biochemical, small-molecule microarray, 635 nm fluorescence, artefact control for SMM control protein annotation, primary screen (AID 1128); conditions: higher = more signal;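 also: score merges feature fluorescence with signal-to-noise for each printed compound spot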
[2] = tested on: Human papillomavirus type 1a E7 protein (residues 1-88); assay: HPV1a E7 small-molecule binders, primary screen, biochemical, small-molecule microarray, residues 1-88, 635 nm (AID 1129); conditions: small-molecule microarray binding, fluorescence 635 nm; higher = more signal
[3] = target: Focal adhesion kinase 1 (Homo sapiens) (UniProt Q05397); assay: PTK2 protein binding on printed compound slides – biochemical, small-molecule microarray, 635/667 nm fluorescence, BSA, DTT, primary screen (AID 1130); conditions: 635 nm fluorescence, higher = more signal;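 also: composite of spot emission at 667 nm and signal to noise over triplicate slides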
Focal adhesion kinase 1 (Homo sapiens), sequence (Q05397 whole entry, looked up): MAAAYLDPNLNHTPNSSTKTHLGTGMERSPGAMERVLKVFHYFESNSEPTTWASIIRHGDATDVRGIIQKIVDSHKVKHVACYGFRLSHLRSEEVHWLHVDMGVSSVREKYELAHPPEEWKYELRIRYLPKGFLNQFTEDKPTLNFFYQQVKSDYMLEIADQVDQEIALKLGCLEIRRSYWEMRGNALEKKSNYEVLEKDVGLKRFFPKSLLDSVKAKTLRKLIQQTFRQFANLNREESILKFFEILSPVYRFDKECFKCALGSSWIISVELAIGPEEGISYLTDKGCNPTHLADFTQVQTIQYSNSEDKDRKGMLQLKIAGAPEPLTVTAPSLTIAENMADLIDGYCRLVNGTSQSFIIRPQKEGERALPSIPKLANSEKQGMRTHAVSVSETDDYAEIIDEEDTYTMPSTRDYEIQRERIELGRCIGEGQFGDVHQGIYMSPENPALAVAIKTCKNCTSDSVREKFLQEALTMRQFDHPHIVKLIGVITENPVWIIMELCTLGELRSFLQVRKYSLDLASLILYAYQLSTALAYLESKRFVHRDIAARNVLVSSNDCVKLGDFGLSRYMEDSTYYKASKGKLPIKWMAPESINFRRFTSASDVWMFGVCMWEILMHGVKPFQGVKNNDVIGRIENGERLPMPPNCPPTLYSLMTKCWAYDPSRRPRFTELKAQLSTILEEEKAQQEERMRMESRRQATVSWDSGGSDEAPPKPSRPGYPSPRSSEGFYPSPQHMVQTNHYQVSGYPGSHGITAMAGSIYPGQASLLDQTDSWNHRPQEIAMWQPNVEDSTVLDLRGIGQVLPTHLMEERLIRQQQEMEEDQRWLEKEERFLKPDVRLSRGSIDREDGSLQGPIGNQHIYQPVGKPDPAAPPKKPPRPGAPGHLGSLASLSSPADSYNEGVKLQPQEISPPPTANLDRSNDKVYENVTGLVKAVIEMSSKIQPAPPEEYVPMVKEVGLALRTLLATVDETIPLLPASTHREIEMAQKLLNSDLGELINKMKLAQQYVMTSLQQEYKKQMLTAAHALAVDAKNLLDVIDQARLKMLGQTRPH

[4] = tested on: Fibrinogen (Alexa647-labelled); assay: Alexa647-fibrinogen binding to printed small molecules – biochemical, small-molecule microarray, 635/667 nm fluorescence, artefact control for SMM control-protein annotation, profiling panel (AID 1131); conditions: fibrinogen-A647 binding fluorescence, higher = more signal;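 also: z-score merges 667 nm fluorescence with per-spot signal-to-noise over triplicate slides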
[5] = target: Follistatin (Homo sapiens) (UniProt P19883); assay: FST protein binding to printed compounds – biochemical, small-molecule microarray, 635/667 nm fluorescence, primary screen (AID 1132); conditions: 635 nm fluorescence, higher = more signal
Follistatin (Homo sapiens), sequence (P19883 whole entry, looked up): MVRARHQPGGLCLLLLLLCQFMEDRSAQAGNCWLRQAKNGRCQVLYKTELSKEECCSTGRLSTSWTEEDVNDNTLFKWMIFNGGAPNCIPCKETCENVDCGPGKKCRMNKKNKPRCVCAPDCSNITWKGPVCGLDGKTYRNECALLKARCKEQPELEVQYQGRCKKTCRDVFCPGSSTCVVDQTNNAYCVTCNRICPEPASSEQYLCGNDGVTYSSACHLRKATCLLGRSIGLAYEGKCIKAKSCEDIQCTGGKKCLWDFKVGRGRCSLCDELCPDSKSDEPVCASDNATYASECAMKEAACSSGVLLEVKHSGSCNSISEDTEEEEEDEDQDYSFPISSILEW

[6] = target: Fibroblast growth factor 2 (Homo sapiens) (UniProt P09038); assay: basic fibroblast growth factor binding to printed compounds – biochemical, small-molecule microarray, 635/667 nm fluorescence, primary screen (AID 1133); conditions: FGF2, fluorescence 635/667, higher = more signal
Fibroblast growth factor 2 (Homo sapiens), sequence (P09038 whole entry, looked up): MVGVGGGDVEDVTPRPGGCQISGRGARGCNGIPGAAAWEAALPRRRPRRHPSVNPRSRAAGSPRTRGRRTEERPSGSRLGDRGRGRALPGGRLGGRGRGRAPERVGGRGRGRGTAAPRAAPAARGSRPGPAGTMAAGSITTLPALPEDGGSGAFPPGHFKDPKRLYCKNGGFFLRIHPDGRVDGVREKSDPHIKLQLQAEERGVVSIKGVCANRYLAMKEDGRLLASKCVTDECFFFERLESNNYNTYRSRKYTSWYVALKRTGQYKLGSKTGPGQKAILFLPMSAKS

[7] = JC-1 mitochondrial potential readout, lung cancer cells – cell-based, A549, JC-1 fluorescence, basal, 24 h, 100 nL, profiling panel (AID 1138); conditions: higher = more signal;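 also: A549 lung adenocarcinoma cells under basal conditions with no added stimulus; test concentration not given here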
Lefty1 = Lefty1 protein binding to printed compounds – biochemical, small-molecule microarray, 635/667 nm fluorescence, primary screen (AID 1139); conditions: fluorescence 635/667, higher = more signal
[8] = tested on: wheat germ agglutinin (Triticum aestivum), Alexa647-labelled; assay: Alexa647-WGA lectin binding to printed small molecules – biochemical, small-molecule microarray, 635/667 nm fluorescence, artefact control for SMM control-protein annotation, profiling panel (AID 1140); conditions: WGA-A647 binding, 635 nm fluorescence, higher = more signal;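 also: score merges 667 nm feature emission with signal to noise over triplicate slides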
[9] = target: Luciferin 4-monooxygenase (Photinus pyralis) (UniProt P08659); assay: inhibition of purified Photinus pyralis luciferase – biochemical, luminescence, purified enzyme, 2006 set, primary screen (AID 1141); conditions: purified firefly luciferase, SteadyGlo luminescence, 30 min; higher = more signal, called active from +8 up or from −8 down;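 also: cell-free assay with purified firefly luciferase at 100 ng per well in PBS; test concentration not given here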
Luciferin 4-monooxygenase (Photinus pyralis), sequence (P08659 whole entry, looked up): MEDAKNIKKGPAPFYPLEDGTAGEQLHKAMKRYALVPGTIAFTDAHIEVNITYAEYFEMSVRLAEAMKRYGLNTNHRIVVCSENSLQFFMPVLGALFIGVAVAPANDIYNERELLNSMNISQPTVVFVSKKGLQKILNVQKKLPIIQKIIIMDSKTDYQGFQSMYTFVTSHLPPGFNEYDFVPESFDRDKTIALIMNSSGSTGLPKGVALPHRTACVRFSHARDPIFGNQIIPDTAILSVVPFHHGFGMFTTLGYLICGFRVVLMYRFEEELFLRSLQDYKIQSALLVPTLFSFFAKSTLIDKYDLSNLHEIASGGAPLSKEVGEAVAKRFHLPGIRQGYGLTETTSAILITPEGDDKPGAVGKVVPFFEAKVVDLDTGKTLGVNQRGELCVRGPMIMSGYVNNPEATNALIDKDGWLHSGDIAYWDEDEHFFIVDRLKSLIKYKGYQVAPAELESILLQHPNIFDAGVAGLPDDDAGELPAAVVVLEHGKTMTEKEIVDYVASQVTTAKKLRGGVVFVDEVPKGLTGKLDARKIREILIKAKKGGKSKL

SMILES | composite z-score [1] | composite z-score [2] | composite z-score [3] | composite z-score [4] | composite z-score [5] | composite z-score [6] | z-score [7] | composite z-score (Lefty1) | composite z-score [8] | z-score [9]
CCN1C(=O)[C@H]2[C@H]3[C@H](O)[C@H](O)CC(=O)[C@H]3CC[C@H]2C1=O | 0.463 | 0.809 | 0.0493 | 0.861 | 0.486 | 0.485 | -0.335 | 0.559 | 0.145 | -0.371 (inactive)
O=C1CCCC(C2=CCCCC2=O)C1 (stereo not given) | -0.496 | -0.624 | 0.26 | -0.67 | 1.01 | 0.567 | 0.475 | 1.02 | -0.397 | -0.242 (inactive)
O=C1[C@H]2[C@H]3[C@H](O)[C@H](O)CC(=NOC[C@@H](O)COCc4ccco4)[C@H]3CC[C@H]2C(=O)N1c1ccc(F)cc1F | -0.385 | 0.553 | -0.0614 | -1.6 | -0.868 | -1.01 | 0.383 | -0.0889 | 0.972 | -0.243 (inactive)
CO[C@H](C1CCCCC1)[C@H](C)C=CCC(=O)OCCCc1ccccc1 | 3.29 | -1.15 | 0.114 | -0.938 | 0.351 | 0.541 | -0.00988 | 0.0696 | -0.464 | -1.02 (inactive)
COc1ccc(O[C@H]2C=C[C@@H](c3ccccc3)O[C@@H]2CON=C(C)CCN2CCc3nc(-c4ccccc4)c(-c4ccccc4)cc3C2)cc1 | 1.38 | -0.536 | 0.119 | 0.948 | 0.477 | 0.0194 | 1.87 | 0.269 | 0.0216 | 0.84 (inactive)
C[C@H]1Cc2c(COc3ccccc3)nc3c(c2CO1)CN(CCOc1ccccc1)CC3 | 1.07 | 0.804 | 0.673 | 0.702 | 1.18 | 0.537 | 4.09 | 1.13 | 0.346 | -1.19 (inactive)
CC(C)C[C@H](NC(=O)CCC1CC(OC(=O)NCc2cccc3ccccc23)CC2(CCCC(COC(=O)NCc3ccccc3)O2)O1)C(=O)NCC(c1ccccc1)c1ccccc1 (stereo not given in full) | 0.231 | 1.13 | 0.383 | 0.803 | 0.909 | 1.27 | 1.09 | 1.07 | 0.493 | 0.43 (inactive)
CO[C@H]1COC(=O)[C@@H](C)COC(=O)[C@H](C)NC(=O)CC=C[C@H]1C | -0.79 | -0.764 | -0.113 | -0.47 | 1.31 | 0.871 | 0.853 | 1.58 | -0.379 | -0.185 (inactive)
CO[C@@H]1COC(=O)[C@@H]2CCCN2C(=O)[C@@H](C)COC(=O)CC=C[C@H]1C | 0.408 | 0.923 | -0.194 | 0.527 | 0.365 | 1.51 | -0.84 | 1.01 | -0.0639 | 1.48 (inactive)
COC(=O)[C@@H]1CC[C@H](C)[C@@H](c2ccc(C)cc2)N1C(=O)c1ccc(C=NO[C@H](C)c2cn([C@@H]3COC[C@H]3O)nn2)cc1 | -0.684 | 1.13 | 0.155 | 0.677 | 0.353 | 0.502 | -0.662 | 0.551 | 0.145 | 0.411 (inactive)
O=C1[C@H]2[C@H]3[C@H](O)[C@H](O)CC(=NOC[C@@H](O)COCc4ccco4)[C@H]3CC[C@H]2C(=O)N1Cc1ccccc1 | -0.267 | -0.429 | -0.326 | -1.55 | 0.691 | 0.633 | -0.287 | 0.496 | -0.438 | 0.737 (inactive)
CC(C)=CCCC(C)=CCON=C1C[C@@H](O)[C@@H](O)[C@@H]2[C@@H]3C(=O)N(C(C)(C)C)C(=O)[C@@H]3CC[C@H]12 | -0.119 | 0.635 | -0.0868 | 0.199 | 0.329 | 0.248 | -0.0133 | 0.536 | -0.849 | 0.0533 (inactive)
CCC(=O)[C@@]1(O)C(=O)N2C(=C3C(=O)OCC[C@@H]31)N(Cc1ccccc1)C(C)=C(C(=O)OC)[C@H]2c1ccccc1 | 0.188 | 0.405 | 1.08 | 0.375 | 0.538 | 0.465 | 0.523 | 0.436 | 0.0183 | -0.901 (inactive)
COc1ccc(O[C@H]2C=C[C@@H](c3ccccc3)O[C@@H]2CON=C(C)CCC(=O)OC[C@H]2O[C@H](c3ccccc3)C=C[C@@H]2Oc2ccc(OC)cc2)cc1 | 0.704 | -2.01 | -0.204 | -0.218 | -0.174 | -0.922 | 0.0976 | -0.162 | -1.13 | 1.27 (inactive)
CC(C)(C)N1C(=O)[C@H]2[C@H]3[C@H](O)[C@H](O)CC(=O)[C@H]3CC[C@H]2C1=O | 0.875 | 0.496 | -0.246 | 0.584 | 0.558 | 0.399 | -0.714 | 0.407 | 0.0902 | 0.206 (inactive)
CCOC(=O)[C@H](Cc1ccccc1)NC(=O)CCC1CC(OC(=O)NCc2cccc3ccccc23)CC2(CCCC(COC(=O)NCCC(C)C)O2)O1 (stereo not given in full) | 0.603 | -0.431 | -0.225 | 0.604 | 0.123 | -0.278 | -0.0858 | 0.129 | 0.757 | 0.871 (inactive)
COc1ccc(O[C@H]2C=C[C@@H](c3ccccc3)O[C@@H]2CON=C(C)C)cc1 | -0.732 | -1.11 | 0.433 | 0.152 | 0.234 | -0.287 | -0.541 | -0.0027 | 0.938 | 0.409 (inactive)
Cc1ccc(S(=O)(=O)n2c3ccccc3c3nnc(C(=O)c4ccccc4)nc32)cc1 | -0.252 | -0.0414 | -0.0158 | -1.08 | 0.583 | 0.978 | -1.99 | 0.0671 | -0.218 | -4.76 (inactive)
Cn1c(=O)n2n(c1=O)[C@H]1[C@H](O)[C@@H]3O[C@@H]3C(=NOCc3ccccc3)[C@H]1CC2 | 0.192 | -0.624 | 0.13 | -0.867 | -0.104 | -0.478 | 0.874 | 0.3 | 0.349 | -0.101 (inactive)
COC(=O)CC=C[C@@H](C)[C@@H](C=NOC[C@H]1O[C@H](c2ccccc2)C=C[C@@H]1Oc1ccc(OC)cc1)OC | 0.162 | -0.499 | -0.103 | -0.313 | 0.22 | -0.435 | 0.0691 | -0.0398 | -0.0524 | 0.4 (inactive)
CO[C@H]1COC(=O)CC=C[C@H](C)[C@@H](OC)COC(=O)[C@H](C)COC(=O)CC=C[C@@H]1C | 0.487 | -0.759 | -0.309 | -0.899 | 1.36 | 1.36 | 1.13 | 1.12 | -0.844 | -0.913 (inactive)
COC(=O)[C@H](C)NC(=O)CCC1CC(OC(=O)NCc2ccc3c(c2)OCO3)CC2(CCCC(COC(=O)NCC3CCCCC3)O2)O1 (stereo not given in full) | 0.807 | 1.16 | 0.408 | 0.52 | 0.533 | 0.77 | -0.00341 | 0.97 | 0.723 | 1.16 (inactive)
CCOC(=O)C1=NO[C@@]2(C=C(Br)C3(OCCCO3)[C@H]3O[C@H]32)C1 | 0.968 | 0.228 | 0.0306 | 0.982 | 1.43 | 1.14 | -0.0326 | 1.04 | 0.818 | -0.279 (inactive)
CCN1C(=O)[C@H]2[C@H]3[C@H](O)[C@H](O)CC(=NOC[C@H]4O[C@H](c5ccccc5)C=C[C@@H]4Oc4ccc(OC)cc4)[C@@H]3CC[C@H]2C1=O | -0.157 | 0.829 | -0.139 | 0.894 | 0.74 | 1.01 | 0.385 | 1.19 | 0.246 | 0.468 (inactive)
C[C@@H](c1ccccc1)N1C(=O)[C@H]2[C@H]3[C@H](O)[C@H](O)CC(=NO[C@@H]4O[C@H](CO)[C@@H](O)[C@H](O)[C@H]4O)[C@@H]3CC[C@H]2C1=O | 0.26 | 0.585 | -0.0533 | 0.19 | 0.31 | 0.281 | 0.269 | 0.351 | -0.0604 | 0.351 (inactive)
Cc1ccc(S(=O)(=O)N[C@@H]2COC(=O)[C@@H](C)COC(=O)CC=C[C@H]2C)cc1 | 0.204 | 0.389 | -0.033 | 0.466 | 0.516 | 0.636 | 0.493 | 0.383 | -0.0537 | -0.836 (inactive)
CCOC(=O)[C@H](Cc1ccccc1)NC(=O)CCC1CC(OC(=O)NCc2cccc3ccccc23)CC2(CCCC(COC(=O)NCC(c3ccccc3)c3ccccc3)O2)O1 (stereo not given in full) | 1.06 | 0.455 | 0.384 | 0.853 | 0.411 | 0.39 | -0.243 | 0.589 | -0.0722 | 0.611 (inactive)

Source: PubChem BioAssay
